# Source: PubChem BioAssay (Tox21)
# Several values for one entry are separate records, joined by “and”; a condition that tells them apart may be missing. Equal values may be shown once. The source holds several records for some structures; these can differ, active in one and inactive in another. Activity calls are given as the source filed them. Where a call stands in place of a potency, no number is given. Unless noted, the call rests on the fitted dose curve; in most records, active means well fitted curve in the direction sought with a large enough effect in the repeat runs; inconclusive means weak or mixed curves; inactive means no such curve, though single readings can be large; an effect the other way counts as inactive or inconclusive.
# Assays:
# [1] = qHTS assay to identify small molecule antagonists of the glucocorticoid receptor (GR) signaling pathway - cell viability counter screen (AID 720693); further: nearly all actives have a fitted effect of over 55% in size
# [2] = qHTS assay for identifying genotoxic compounds that show differential cytotoxicity against isogenic chicken DT40 cell lines with known DNA damage response pathways - wild type cell line (AID 743012); further: nearly all actives have a fitted effect of over 60% in size; further: potency means the concentration at half of the fitted maximal effect
# How it was run: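 Viability by ATP luminescence (CellTiter-Glo, 30 min RT) after 40 h compound treatment at 37 C/5% CO2, using 300 parental DNA repair-proficient DT40 cells per well.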
# [3] = qHTS assay to identify small molecule antagonists of the androgen receptor (AR) signaling pathway - cell viability counter screen (AID 743033; further: nearly all actives have a fitted effect of over 45% in size; further: potency means the concentration at half of the fitted maximal effect)
# [4] = qHTS assay to identify small molecule antagonists of the androgen receptor (AR) signaling pathway using the MDA cell line - cell viability counter screen (AID 743041; further: nearly all actives have a fitted effect of over 45% in size; further: potency means the concentration at half of the fitted maximal effect)
# How it was run: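 Viability read by CellTiter-Fluor fluorescence in the same wells as the antagonist screen, added after 15.5 h of a 16 h, 37C exposure. Human breast carcinoma MDA-kb2 AR-luc cells, compounds co-dosed with agonist R1881.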
# [5] = qHTS assay to identify small molecule antagonists of the thyroid receptor (TR) signaling pathway - cell viability counter screen (AID 743064); further: nearly all actives have a fitted effect of over 50% in size; further: potency means the concentration at half of the fitted maximal effect
# How it was run: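 Viability of T3-stimulated (1 nM final) GH3.TRE-Luc cells is measured by CellTiter-Fluor fluorescence after 23.5 h compound exposure at 37 °C plus 30 min reagent incubation.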
# [6] = test system: thyroid hormone receptor (rat, GH3 cells); assay: qHTS assay to identify small molecule agonists of the thyroid receptor (TR) signaling pathway (AID 743066; calls by dose curve)
# [7] = qHTS assay to identify small molecule antagonists of the estrogen receptor alpha (ER-alpha) signaling pathway - cell viability counter screen (AID 743074; calls by dose curve;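 further: HEK293 cells carrying ER-alpha-UAS-bla reporter stimulated with 17beta-estradiol; nearly all actives have a fitted effect of over 45% in size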)
# [8] = biological target: Estrogen receptor (Homo sapiens) (UniProt P03372); assay: qHTS assay to identify small molecule agonists of the estrogen receptor alpha (ER-alpha) signaling pathway (AID 743075; calls by dose curve;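 further: HEK293 GripTite cells with ER-alpha and UAS-driven beta-lactamase reporter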)
# Sequence of Estrogen receptor (Homo sapiens) (P03372 whole entry, looked up): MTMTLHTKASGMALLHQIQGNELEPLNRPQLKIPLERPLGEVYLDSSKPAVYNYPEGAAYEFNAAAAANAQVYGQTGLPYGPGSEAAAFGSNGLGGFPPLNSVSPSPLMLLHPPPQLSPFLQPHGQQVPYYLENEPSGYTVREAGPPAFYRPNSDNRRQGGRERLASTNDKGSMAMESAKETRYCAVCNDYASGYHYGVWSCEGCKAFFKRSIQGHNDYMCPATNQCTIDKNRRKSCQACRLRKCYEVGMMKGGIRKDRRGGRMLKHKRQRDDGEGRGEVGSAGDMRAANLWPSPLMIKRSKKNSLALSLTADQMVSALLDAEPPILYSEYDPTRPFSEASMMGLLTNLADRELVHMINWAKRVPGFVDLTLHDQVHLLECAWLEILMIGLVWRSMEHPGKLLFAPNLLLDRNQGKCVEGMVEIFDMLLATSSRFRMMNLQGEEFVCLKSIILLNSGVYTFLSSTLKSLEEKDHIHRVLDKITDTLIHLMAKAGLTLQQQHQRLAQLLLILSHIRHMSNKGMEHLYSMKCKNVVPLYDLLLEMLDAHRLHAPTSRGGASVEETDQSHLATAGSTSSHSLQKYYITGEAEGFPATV
# [9] = qHTS assay to identify small molecule antagonists of the estrogen receptor alpha (ER-alpha) signaling pathway using the BG1 cell line - cell viability counter screen (AID 743081);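 further: compound given together with 17beta-estradiol as the ER stimulus; nearly all actives have a fitted effect of over 45% in size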; further: potency means the concentration at half of the fitted maximal effect
# [10] = qHTS assay for identifying genotoxic compounds that show differential cytotoxicity against isogenic chicken DT40 cell lines with known DNA damage response pathways - Rev3 mutant cell line (AID 743014); further: nearly all actives have a fitted effect of over 55% in size; further: potency means the concentration at half of the fitted maximal effect
# [11] = qHTS assay for identifying genotoxic compounds that show differential cytotoxicity against isogenic chicken DT40 cell lines with known DNA damage response pathways - Rad54/Ku70 mutant cell line (AID 743015); further: nearly all actives have a fitted effect of over 60% in size; further: potency means the concentration at half of the fitted maximal effect
# [12] = biological target: Estrogen receptor (Homo sapiens) (UniProt P03372); assay: qHTS assay to identify small molecule antagonists of the estrogen receptor alpha (ER-alpha) signaling pathway (AID 743069; active means well fitted curve in the direction sought with a large enough effect in the signal ratio in the repeat runs, not every such curve was filed as active; inconclusive means weak or mixed curves, or effect the other way; inactive means no such curve, though single readings can be large or run the other way; the % refers to the signal ratio; further: potency means the concentration at half of the fitted maximal effect)
# How it was run: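 Antagonist mode: compounds in DMSO were co-added with 17beta-estradiol to ER-alpha-bla HEK293 cells (2% charcoal-stripped serum) and left 18 h at 37C. Reporter inhibition was measured as FRET fluorescence after 2 h LiveBLAzer substrate at room temperature.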
# [13] = biological target: Estrogen receptor (Homo sapiens) (UniProt P03372); assay: qHTS assay to identify small molecule agonists of the estrogen receptor alpha (ER-alpha) signaling pathway using the BG1 cell line (AID 743079); further: nearly all actives have a fitted effect of over 20% in size; further: potency means the concentration at half of the fitted maximal effect
# [14] = qHTS assay to identify small molecule antagonists of the estrogen receptor alpha (ER-alpha) signaling pathway using the BG1 cell line (AID 743080; calls by dose curve;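 further: BG1 cells stimulated with 17beta-estradiol alongside compound; nearly all actives have a fitted effect of over 25% in size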; further: potency means the concentration at half of the fitted maximal effect)
# How it was run: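 Quantitative HTS on the Tox21 10K library: BG1 cells with endogenous ER-alpha and ERE-luciferase reporter, 17beta-estradiol stimulation, 21.5 h compound exposure, luminescence endpoint with parallel fluorescence cytotoxicity counter-read.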
# Aromatase (Homo sapiens) = Aromatase (Homo sapiens) (UniProt P11511); assay: qHTS assay to identify aromatase inhibitors (AID 743083); further: nearly all actives have a fitted effect of over 55% in size; further: potency means the concentration at half of the fitted maximal effect
# Sequence of Aromatase (Homo sapiens) (P11511 whole entry, looked up): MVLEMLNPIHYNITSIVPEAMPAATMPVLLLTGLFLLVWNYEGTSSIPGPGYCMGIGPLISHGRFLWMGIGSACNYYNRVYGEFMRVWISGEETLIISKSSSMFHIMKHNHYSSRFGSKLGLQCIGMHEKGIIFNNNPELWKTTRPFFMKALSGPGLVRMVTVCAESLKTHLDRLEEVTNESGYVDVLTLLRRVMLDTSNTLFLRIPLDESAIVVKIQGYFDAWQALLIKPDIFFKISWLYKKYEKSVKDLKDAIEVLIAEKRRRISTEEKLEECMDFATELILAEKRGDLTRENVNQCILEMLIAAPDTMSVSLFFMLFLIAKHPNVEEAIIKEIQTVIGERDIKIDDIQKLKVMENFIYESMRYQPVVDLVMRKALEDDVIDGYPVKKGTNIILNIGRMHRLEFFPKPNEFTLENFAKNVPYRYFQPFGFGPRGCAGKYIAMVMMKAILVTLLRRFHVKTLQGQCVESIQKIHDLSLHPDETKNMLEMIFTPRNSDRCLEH
# [15] = qHTS assay to identify small molecule antagonists of the thyroid receptor (TR) signaling pathway (AID 743065); further: nearly all actives have a fitted effect of over 55% in size; further: potency means the concentration at half of the fitted maximal effect
# How it was run: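 Antagonism measured as loss of luciferase signal in GH3 cells stably carrying a TRE-luciferase reporter, co-treated with compound and T3 (1 nM final) for 23.5 h at 37 C. Viability was read in the same well by CellTiter-Fluor.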
# [16] = biological target: Androgen receptor (Homo sapiens) (UniProt P10275); assay: qHTS assay to identify small molecule antagonists of the androgen receptor (AR) signaling pathway (AID 743035; active means well fitted inhibition curve with a large enough effect in the signal ratio in the repeat runs, not every such curve was filed as active; inconclusive means weak or mixed curves, or effect the other way; inactive means no such curve, though single readings can be large or run the other way; the % refers to the signal ratio; further: potency means the concentration at half of the fitted maximal effect)
# Sequence of Androgen receptor (Homo sapiens) (P10275 whole entry, looked up): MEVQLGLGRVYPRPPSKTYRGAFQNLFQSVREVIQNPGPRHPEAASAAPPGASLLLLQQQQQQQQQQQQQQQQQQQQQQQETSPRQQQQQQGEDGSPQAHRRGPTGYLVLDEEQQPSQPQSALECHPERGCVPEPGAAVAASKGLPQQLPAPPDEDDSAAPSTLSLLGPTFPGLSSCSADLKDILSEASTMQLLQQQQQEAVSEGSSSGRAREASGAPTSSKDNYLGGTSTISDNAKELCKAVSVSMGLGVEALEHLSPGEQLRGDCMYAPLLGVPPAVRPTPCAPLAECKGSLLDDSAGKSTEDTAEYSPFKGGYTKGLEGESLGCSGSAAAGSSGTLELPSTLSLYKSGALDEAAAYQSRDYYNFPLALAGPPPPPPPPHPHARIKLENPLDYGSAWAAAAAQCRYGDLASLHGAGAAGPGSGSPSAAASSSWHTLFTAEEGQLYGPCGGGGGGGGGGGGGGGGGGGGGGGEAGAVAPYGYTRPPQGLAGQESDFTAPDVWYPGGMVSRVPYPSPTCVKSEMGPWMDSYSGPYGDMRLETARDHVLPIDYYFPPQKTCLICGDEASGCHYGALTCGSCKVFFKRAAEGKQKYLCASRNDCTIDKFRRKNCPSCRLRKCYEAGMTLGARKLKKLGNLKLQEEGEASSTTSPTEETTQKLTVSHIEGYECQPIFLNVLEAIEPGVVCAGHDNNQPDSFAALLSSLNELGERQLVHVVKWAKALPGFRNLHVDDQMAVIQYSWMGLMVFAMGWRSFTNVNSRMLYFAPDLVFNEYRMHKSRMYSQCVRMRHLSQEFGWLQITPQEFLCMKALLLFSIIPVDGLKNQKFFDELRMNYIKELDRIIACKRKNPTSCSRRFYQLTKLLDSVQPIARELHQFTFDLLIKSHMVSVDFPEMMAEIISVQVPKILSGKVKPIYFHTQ
# How it was run: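 Antagonist mode: AR-bla HEK293 cells co-treated with test compounds and agonist R1881 for 16 h at 37C, 5% CO2. Beta-lactamase activity read as FRET fluorescence after 2 h room-temperature substrate loading.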
# [17] = biological target: Androgen receptor (Homo sapiens) (UniProt P10275); assay: qHTS assay to identify small molecule agonists of the androgen receptor (AR) signaling pathway (AID 743036; active means well fitted activation curve with a large enough effect in the signal ratio in the repeat runs, with a control signal flat, not every such curve was filed as active; inconclusive means weak or mixed curves, or effect the other way; inactive means no such curve, though single readings can be large or run the other way; the % refers to the signal ratio)
# How it was run: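 Screening used 2,000 AR-bla HEK293 cells per well, treated 16 h at 37C with test compounds in DMSO alongside positive and DMSO-only controls; beta-lactamase activity was then read by LiveBLAzer B/G FRET fluorescence after 2 h at room temperature.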
# [18] = biological target: Androgen receptor (Homo sapiens) (UniProt P10275); assay: qHTS assay to identify small molecule agonists of the androgen receptor (AR) signaling pathway using the MDA cell line (AID 743040; further: nearly all actives have a fitted effect of over 20% in size)
# How it was run: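 Luciferase agonist assay: 16 h compound exposure at 37C without CO2 in MDA-kb2 AR-luc cells, whose MMTV promoter responds to both AR and GR. Luminescence measured after 30 min room-temperature incubation with ONE-Glo.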
# [19] = biological target: Androgen receptor (Homo sapiens) (UniProt P10275); assay: qHTS assay to identify small molecule antagonists of the androgen receptor (AR) signaling pathway using the MDA cell line (AID 743042; further: nearly all actives have a fitted effect of over 55% in size; further: potency means the concentration at half of the fitted maximal effect)
# How it was run: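 Antagonist mode: compounds plus R1881 agonist added to MDA-kb2 AR-luc cells, incubated 16 h at 37C. Luciferase reporter luminescence quantified, with multiplexed CellTiter-Fluor readout for cell viability.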
Structure (SMILES),Potency [1],Potency [2],Potency [3],Potency [4],Potency [5],outcome [6],Potency [7],Potency [8],Potency [9],Potency [10],Potency [11],Potency [12],Potency [13],Potency [14],Potency (Aromatase (Homo sapiens)),Potency [15],Potency [16],Potency [17],outcome [18],Potency [19]
O=C(Nc1ccc2c(O)c(N=Nc3ccc(N=Nc4ccc(S(=O)(=O)O)cc4)cc3)c(S(=O)(=O)O)cc2c1)c1ccccc1,inactive,inactive,inactive,24.3 µM (active),30.6 µM (active),inactive,inactive,inactive,27.3 µM (active),,,,,,,,,,,
C[C@H]1NCc2cc(-c3ccc4c(=O)c(C(=O)O)cn(C5CC5)c4c3OC(F)F)ccc21,inactive,,inactive,inactive,inactive,inactive,,inactive,inactive,inactive,inactive,inactive,inactive,inactive,inactive,,,,,
CCCNCCC,inactive,,inactive,,inactive,inactive,,,inactive,inactive,inactive,,,,inactive,inactive,,,,
Cl[Si](Cl)(c1ccccc1)c1ccccc1,inactive,,inactive,,,inactive,inactive,inactive,inactive,inactive,inactive,inactive,inactive,inactive,inactive,,,,,
c1ccc(SSc2ccccc2)cc1,inactive,,,inactive,inactive,inactive,inactive,inactive,inactive,27.5 µM (active),,,inactive,inactive,inactive,inactive,,,,
C=CCCC(=O)/C=C/C1C(C)=CCCC1(C)C (configuration not stated),inactive,inactive,inactive,inactive,,inactive,inactive,,inactive,,,,,,,,,,,
COCCOc1cc2cc(C(=O)NC3CCN(C(C)C)CC3)n(CC(=O)Nc3ccc(Cl)cn3)c2cn1,inactive,,inactive,inactive,60.4 µM (active),inactive,inactive,,inactive,inactive,,,,,inactive,,,,,
CCN(CCN)c1cccc(C)c1,inactive,69.2 µM (active) and inactive,inactive,inactive,,inactive,inactive,inactive,inactive,,inactive,inactive,inactive,inactive,inactive,,,,,
O=c1c(O)c(-c2ccc(O)cc2O)oc2cc(O)cc(O)c12,inactive,,inactive,,inactive,inactive,inactive,inactive,inactive,,,,,inactive,inactive,,,,,
Sc1nc2ccccc2s1,inactive,,,inactive,inactive,inactive,inactive,,inactive,,,,,,,inactive,,,,
Oc1cc(Cl)cc(Cl)c1Cl,,,50.2 µM (active),,inactive,inactive,,inactive,,,,,,inactive,,,,,,
CCCCN(CCCC)CC(O)c1cc(Cl)cc2c1-c1ccc(Cl)cc1/C2=C/c1ccc(Cl)cc1 (configuration not stated),inactive,,,,,,,inactive,inactive,,,inactive,23.7 µM (active),inactive,inactive,29.8 µM (active),,,,
CC[N+](CC)(CC)CCOc1ccc(/C=C/c2ccccc2)cc1,,944 nM (active) and 750 nM (active),inactive,29.8 µM (active),inactive,inactive,inactive,inactive,inactive,750 nM (active) and 668 nM (active),944 nM (active) and 750 nM (active),5.35 µM [inconclusive] (active),,29.8 µM (active),29.8 µM (active),,,,,
CCCCCC/C=C\CCCCCCCC(=O)O,,inactive,inactive,inactive,,,inactive,inactive,inactive,inactive,inactive,inactive,inactive,inactive,inactive,,,,,
CCN(CC)c1ccc2c(-c3ccc(S(=O)(=O)O)cc3S(=O)(=O)[O-])c3ccc(=[N+](CC)CC)cc-3oc2c1,inactive,,,,8.91 µM (active),inactive,inactive,inactive,7.94 µM (active),,,inactive,,,35.5 µM (active),,inactive,inactive,inactive,
COc1cc(S(=O)(=O)O)c(C)cc1N=Nc1c(O)ccc2cc(S(=O)(=O)O)ccc12,inactive,,inactive,,30.6 µM (active),inactive,inactive,inactive,30.6 µM (active),,,inactive,,,,,,,,
CC(N=C(NC#N)Nc1ccncc1)C(C)(C)C (configuration not stated),inactive,,,inactive,inactive,inactive,inactive,,inactive,inactive,,,,,,,,,,
Cc1cccc(C(=O)O)c1O,,inactive,inactive,inactive,inactive,inactive,inactive,inactive,inactive,inactive,inactive,,inactive,inactive,inactive,,,,,
[Cl][Pt-2]([Cl])([Cl])[Cl],inactive,,inactive,inactive,,inactive,inactive,inactive,inactive,,inactive,inactive,inactive,inactive,inactive,,,,,
COC1=C(OC)C(=O)C(CCCCCCCCCCO)=C(C)C1=O,,8.41 µM (active),inactive,,,,inactive,inactive,inactive,13.3 µM (active),10.6 µM (active),,,,29.8 µM (active),,16.9 µM (active),,inactive,inactive
Cc1c2ccccc2c(C)c2c1ccc1ccccc12,,30.3 µM (active) and 3.06 µM (active),48.5 µM (active) and 24.5 µM (active),61.1 µM (active),27 µM (active) and 13.7 µM (active),,,,inactive,15.2 µM (active) and 2.73 µM (active),21.5 µM (active) and 4.33 µM (active),,30.3 µM (active),67.9 nM (active) and 486 nM (active),inactive and 27.3 µM (active),,,,inactive,inactive and 30.6 µM (active)
